High-throughput results as filed in PubChem.
Beta apoptosis: inhibitors of cytokine-induced beta cell apoptosis, primary screen, luminescence; INS-1E cytokine-induced death, ATP luminescence, 48 h; percent of positive-control rescue, neutral wells zero; protection from apoptosis, % (no concentration beside the values); hit rate 0.8% among 300,000; AID 435005, 2010;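 active = Every replicate reaches about 75%, or at least half do and their mean reaches it too, limit read from the data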;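 note: higher means more ATP so stronger rescue from cytokine killing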
GRIN3A LBD mod: binders of NR3A ligand-binding domain, primary screen, biophysical, differential scanning fluorimetry, uHTS. Glutamate receptor ionotropic, NMDA 3A (GRIN3A) ligand-binding domain. NR3A LBD differential scanning fluorimetry, Tm shift; 0% = protein alone, 100% = glycine-bound protein. Tm shift relative to glycine control, % at 25 µM. hit rate 2.5% among 340,000. AID 1259313, 2017;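 active = melting temperature shift of at least 10% of the positive control shift, at one fixed dose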
Gli-Sufu block: Gli-Sufu pathway antagonists, primary screen, luciferase luminescence, Sufu-KO-LIGHT cells, uHTS | Sufu-KO-LIGHT fibroblasts, Gli luciferase reporter luminescence | inhibition, % at 5 µM | hit rate 0.74% among 340,000 | AID 588413, 2011;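 active = inhibition above about 55%, limit read from the data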
CSC inhib: cancer stem cell viability inhibitors, primary screen, luminescence; cancer stem cell-like cells viability; inhibition, % at 7.5 µM; hit rate 1.1% among 300,000; AID 2717, 2010; in the data active = inhibition above about 75%; tested in HMLE shEcad cells
Mdm2-MdmX inh: inhibitors of human Mdm2-MdmX association, primary screen, cell-based, luminescence, split luciferase, SaOS-2, uHTS; Protein Mdm4 (Homo sapiens) + E3 ubiquitin-protein ligase Mdm2 (Homo sapiens), …; SaOS-2 split-luciferase Mdm2/MdmX complementation; inhibition, % at 8 µM; hit rate 3% among 330,000; AID 485346, 2010;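 active = inhibition of at least 50% at 8 µM in the primary screen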
Target sequence (O15151 whole entry, looked up): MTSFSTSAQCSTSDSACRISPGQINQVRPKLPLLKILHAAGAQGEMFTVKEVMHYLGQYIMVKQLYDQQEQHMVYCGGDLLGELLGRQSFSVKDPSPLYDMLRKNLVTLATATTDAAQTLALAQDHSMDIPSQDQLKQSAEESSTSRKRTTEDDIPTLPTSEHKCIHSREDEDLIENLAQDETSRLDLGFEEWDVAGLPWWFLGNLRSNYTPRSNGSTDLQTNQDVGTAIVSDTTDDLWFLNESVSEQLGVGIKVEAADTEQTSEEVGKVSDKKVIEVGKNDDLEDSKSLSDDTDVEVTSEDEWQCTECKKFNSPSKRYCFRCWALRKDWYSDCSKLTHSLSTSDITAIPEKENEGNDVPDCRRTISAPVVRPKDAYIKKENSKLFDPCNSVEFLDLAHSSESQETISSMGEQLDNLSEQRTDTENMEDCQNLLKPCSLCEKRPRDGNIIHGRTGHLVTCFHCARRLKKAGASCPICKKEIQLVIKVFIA
Target sequence (Q00987 whole entry, looked up): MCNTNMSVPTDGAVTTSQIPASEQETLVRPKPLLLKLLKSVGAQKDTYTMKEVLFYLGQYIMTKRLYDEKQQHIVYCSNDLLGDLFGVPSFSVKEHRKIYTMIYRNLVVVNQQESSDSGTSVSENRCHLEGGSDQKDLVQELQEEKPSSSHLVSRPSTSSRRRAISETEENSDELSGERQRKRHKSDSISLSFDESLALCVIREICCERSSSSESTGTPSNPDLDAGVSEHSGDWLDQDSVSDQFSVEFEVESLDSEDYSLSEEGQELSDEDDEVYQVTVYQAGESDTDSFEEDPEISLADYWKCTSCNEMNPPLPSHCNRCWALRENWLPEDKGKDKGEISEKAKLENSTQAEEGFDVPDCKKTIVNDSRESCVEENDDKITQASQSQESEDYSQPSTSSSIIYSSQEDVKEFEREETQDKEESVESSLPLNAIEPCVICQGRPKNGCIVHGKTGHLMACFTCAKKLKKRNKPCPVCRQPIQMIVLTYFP
MPTP inh: mitochondrial permeability transition pore inhibitors, primary screen, biochemical, isolated mouse mitochondria, absorbance. Ca2+ swelling absorbance, 30 min. AID 602449, 2012. inhibition, % at 10 µM. hit rate 1.4% among 360,000;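 active = inhibition of 50% or more, scaled per plate between neutral and stimulator controls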
Numbers stand for hits; i = inactive; ? = inconclusive; nt = no result given; + = active, no number. In the library only some 6.6% were active in any assay of this set; here they are far more common.

SMILES	Beta apoptosis	GRIN3A LBD mod	Gli-Sufu block	CSC inhib	Mdm2-MdmX inh	MPTP inh
NC(=O)c1ccsc1NC(=O)COC(=O)Cc1c[nH]c2ccccc12	i	26	i	i	i	i
CC1Oc2ccccc2C=C1/C=N/NC(=O)c1ccccc1 (stereo unspecified)	i	i	i	i	i	i
COCCN(C(=O)CCC(=O)Nc1cc(C)on1)C(C(=O)NC1CCCC1)c1ccccc1C (stereo unspecified)	i	i	i	i	i	i
O=C(c1ccncc1)N1CCc2ccccc2C1	i	i	i	i	i	i
CCNC(=O)N1c2ccc(OCC)cc2C(C)=CC1(C)C	i	i	i	i	i	i
Clc1cccc(CN2CCc3c([nH]c4ccccc34)C2)c1Cl	i	i	i	111	i	i
COc1cn(-c2ccccc2)nc1C(=O)NCc1ccccc1	nt	i	i	i	i	i
Cc1cc(C)c(C(=O)Cn2cnc3cc([N+](=O)[O-])ccc3c2=O)cc1C	i	i	i	i	i	i
COC(=O)c1ccc(/C=C/c2c(-c3ccc(OC)cc3)oc3ccc(N4CCOCC4)cc23)cc1	i	i	i	109	i	i
CCN1CCN(c2cc(C)c3cc(NC(=S)NCCN(C)C)ccc3n2)CC1	i	i	i	i	i	i
COC(=O)[C@]12CCCCC=C1N(Cc1ccccc1)C(=O)[C@H](CC(=O)N1CCCCC1)C2	nt	nt	nt	nt	nt	i
O=S1(=O)c2ccc(Br)cc2N2CC[C@H](C2)N1Cc1ccc(Cl)cc1	nt	i	i	nt	nt	i
Cc1ccc(NC(=O)NCC2CCN(Cc3cccc(Cl)c3)CC2)cc1Cl	120	i	i	?	i	i
O=C(N/N=C/c1ccc(OCc2ccccc2)cc1)c1ccco1	i	13	i	i	i	i
NS(=O)(=O)c1ccc(N/N=C2/CCCCC2C2CCCCC2)c([N+](=O)[O-])c1 (stereo unspecified)	76.3	i	i	+	i	i
C=CCn1c(SCC(=O)Nc2ccc(F)cc2)nc2cc(C(=O)O)ccc2c1=O	i	14.6	i	nt	i	i
CCOc1ccc(S(=O)(=O)N2Cc3ccccc3CC2C(=O)O)cc1 (stereo unspecified)	i	i	i	i	i	i
Cc1ncc(CN2CCCC(C(=O)Nc3ccc(-c4cccc(F)c4)cc3)C2)s1 (stereo unspecified)	i	i	i	101	i	i
COc1ccc(-c2noc(N3CCCC(C(=O)Nc4ccccc4F)C3)n2)cc1 (stereo unspecified)	i	13	i	i	i	i
NS(=O)(=O)c1ccc(CCN=Cc2ccccc2O)cc1	i	i	i	i	i	i
CC1(C(=O)NC2CCCCC2)CCC(=O)N1CCOc1ccccc1 (stereo unspecified)	nt	nt	nt	nt	nt	i
Cc1cc(C(=O)N/N=C/c2ccccc2)c(C)o1	i	i	i	i	i	i
O=C(NCCCN1CCCC1=O)c1cc2nc(-c3ccco3)cc(C(F)(F)F)n2n1	i	i	i	i	i	i
COC(=O)c1sc(NC(=O)/C=C/c2ccc(C)cc2)nc1C	i	23	i	i	i	i
N/C(CN1CCCCC1)=N\S(=O)(=O)c1cc(Cl)cc(Cl)c1	i	i	i	i	i	i
SMILES	Beta apoptosis	GRIN3A LBD mod	Gli-Sufu block	CSC inhib	Mdm2-MdmX inh	MPTP inh
CCC1COCCS(=O)(=O)N1Cc1ccc(F)cc1 (stereo unspecified)	i	i	i	i	i	i
Cn1c(SCC(=O)N2c3ccccc3Sc3ccc(Cl)cc32)nnc1-c1ccco1	i	11	i	i	i	i
O=c1[nH]c(/C(Cl)=C/c2cc(Cl)ccc2O)nc2cc(Cl)ccc12	i	39	i	101	i	i
O=C(NCCc1c[nH]c2ccccc12)C(=O)c1c[nH]c2ccccc12	nt	25	i	112	i	i
C[C@@H]1CN([C@@H](C)CO)C(=O)CCCn2cc(nn2)CO[C@H]1CN(C)C(=O)c1cc(-c2ccccc2)on1	nt	nt	nt	nt	nt	i
Cc1ccc(-n2c(C)cc(C(=O)CN3CCOCC3)c2C)cc1C	i	17.6	i	i	i	i
Cc1cc(C(=O)CN2C(=O)NC3(CCCCC3)C2=O)c(C)n1-c1ccc2c(c1)OCO2	i	i	i	nt	i	i
CCOC(=O)c1ccc2[nH]c3c(c2c1)CCCC3	i	i	i	i	i	i
CSc1ccc(NC(=O)Nc2ccc(C(=O)NCC(=O)O)cc2)cc1	i	15	i	i	i	i
COc1ccc(C2c3c(ncn(CCCO)c3=N)Oc3ccc4ccccc4c32)cc1OC (stereo unspecified)	nt	i	i	nt	i	i
CCOC(=O)C1=C(C)N(C)C(=S)NC1c1ccc(Cl)cc1Cl (stereo unspecified)	nt	i	i	nt	i	i
N#CCN(C(=O)CSc1nnc(C2CC2)n1C1CC1)c1ccccc1	nt	nt	nt	nt	nt	i
CCc1cc(CNC(=O)c2ccc3nc(Cc4ccc(OC)c(OC)c4)oc3c2)on1	107	i	i	i	i	i
COc1ccc(/C=C2\C(=O)N(c3c(Cl)cc(Cl)cc3Cl)N=C2NC(=O)c2cccc([N+](=O)[O-])c2)cc1	i	13	i	i	nt	i
O=[N+]([O-])c1ccc2[nH]c3nc4ccccc4nc3c2c1	i	i	57	i	i	i
Cc1ccc(NC(=O)Cn2nnc(C(=O)NCc3cccs3)c2N)cc1F	i	32	i	i	i	i
CCCc1cc(C(N)=S)ccn1	i	12	i	i	i	i
CC(C)NS(=O)(=O)c1ccc(NC(=S)NC(=O)c2cccc([N+](=O)[O-])c2)cc1	i	13	i	i	i	i
CC(C)OC(=O)C(=O)NNc1ccccc1	i	i	i	98.8	i	i
O=C(SCC(O)C(O)CS)c1cccs1 (stereo unspecified)	i	i	i	i	i	i
COCCN(C(=O)c1sc2ccccc2c1Cl)c1c(N)n(CC(C)C)c(=O)[nH]c1=O	i	i	i	i	i	i
O=C(N/N=C/c1ccc([N+](=O)[O-])o1)c1cc2c(ccc3ccccc32)o1	nt	i	i	nt	nt	i
CSC1=NSC2=NC(=O)/C(=C/c3coc4ccc(O)cc4c3=O)C(=N)N12	i	15	i	i	i	i
CC1CCN(CC(=O)Nc2ccccc2Sc2ccccc2)CC1	i	i	i	116.7	i	i
CCOC(=O)c1c(NC(=O)CSc2nc3ccccc3c(=O)n2-c2ccc(F)cc2)sc(C(C)=O)c1C	i	i	i	i	i	i
SMILES	Beta apoptosis	GRIN3A LBD mod	Gli-Sufu block	CSC inhib	Mdm2-MdmX inh	MPTP inh
COCOc1ccc(C=O)c(OCOC)c1	i	i	i	i	i	i
Cn1c(C(=O)Nc2ccc(Cl)cc2)cc2cc(Cl)ccc21	i	i	i	i	i	i
O=[N+]([O-])c1cc(S(=O)(=O)Nc2ccccc2)ccc1N1CCN(c2ccc(O)cc2)CC1	i	i	i	77	i	i
CCn1c(SCC(=O)N2c3ccccc3Sc3ccccc32)nnc1-c1ccco1	i	i	i	i	i	i
O=C(NCc1cccc(C(F)(F)F)c1)C1C(=O)Nc2ccccc2C(=O)N1Cc1ccccc1 (stereo unspecified)	nt	nt	nt	nt	nt	i
COc1ccccc1-c1noc2c1C(=O)NCC2	nt	nt	nt	nt	nt	i
Cc1cc(C(=O)CSc2nc(N)cc(=O)[nH]2)c(C)n1CC1CCCO1 (stereo unspecified)	i	i	i	i	i	i
